Compound activity as filed in PubChem BioAssay.
ERp5 block: inhibitors of ERp5-driven insulin aggregation, primary screen, biochemical, turbidity, absorbance 650 nm, single point. AID 651711, 2012. Protein disulfide-isomerase A6 (Homo sapiens), Q15084. inhibition, % at 9.99 µM. 90 min. 0.05% of 350,000 active;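 active = mean replicate inhibition above about 25%, with every replicate also reaching it, limit read from the data, passing the limit was not always enough; inconclusive = only one of those two criteria met; inactive = neither criterion met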
SIRT5 inh: SIRT5 desuccinylase inhibitors, primary screen, biochemical, fluorescence imaging, single point, set 5; 1.1% of 330,000 active; AID 652115, 2013; Purified SirT5, succinyl-peptide AMC, trypsin-coupled fluorescence; inhibition, % at 15 µM; in the data active = inhibition above about 15%; inconclusive = no clear call, values can overlap the other calls
Rtt109 HAT inh: inhibitors of C. albicans Rtt109/Vps75 HAT, primary screen, biochemical, ThioGlo CoA-SH fluorescence, plate reader. inhibition, % at 34.9 µM. Histone acetyltransferase RTT109 (Candida albicans (strain SC5314 / ATCC MYA-2876)), …. 0.16% of 330,000 active. purified Rtt109/Vps75, 4 h. AID 540336, 2011;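 active = inhibition of at least 50% in every replicate; inconclusive = best replicate reaches 50% inhibition but some replicates fall short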
DENV2 CPE: inhibitors of DENV2 cytopathic effect, primary screen, cell-based, plate reader, single concentration; DENV2-infected cells, cytopathic effect rescue; CPE inhibition, % at 9.99 µM; 1.7% of 350,000 active; in the data active = CPE inhibition above about 20%, passing the limit was not always enough; inconclusive = no clear call, values can overlap the other calls; tested in BHK-21 cells
PDI inh: inhibitors of human PDI, primary screen, biochemical, turbidity, single point, plate reader. Protein disulfide-isomerase (Homo sapiens), P07237. PDI insulin aggregation turbidity, A650, 90 min. 0.052% of 350,000 active. AID 588391, 2011. inhibition, % at 10 µM;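 active = mean inhibition across replicates of 30% or more, whatever share of single replicates reach that level; inconclusive = mean inhibition below 30% while every single replicate reaches 30%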
Target sequence (P07237 whole entry, looked up): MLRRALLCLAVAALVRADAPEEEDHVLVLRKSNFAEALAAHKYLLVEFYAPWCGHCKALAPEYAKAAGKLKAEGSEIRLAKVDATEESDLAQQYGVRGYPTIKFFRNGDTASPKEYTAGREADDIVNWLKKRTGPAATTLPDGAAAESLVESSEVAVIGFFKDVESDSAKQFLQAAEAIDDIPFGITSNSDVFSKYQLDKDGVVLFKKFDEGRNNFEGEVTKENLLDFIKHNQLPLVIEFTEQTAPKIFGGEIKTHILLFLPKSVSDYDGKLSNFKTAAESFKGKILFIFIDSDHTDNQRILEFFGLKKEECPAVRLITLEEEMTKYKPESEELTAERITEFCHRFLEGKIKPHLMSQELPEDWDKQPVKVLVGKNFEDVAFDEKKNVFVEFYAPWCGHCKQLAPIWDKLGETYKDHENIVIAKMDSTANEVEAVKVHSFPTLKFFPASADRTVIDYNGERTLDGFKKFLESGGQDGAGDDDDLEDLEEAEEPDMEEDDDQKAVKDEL
Each line names hits and unclear results; the compound was inactive in the other large screens. Rows were chosen to be rich in hits. Some 2.3% of all compounds tested hit in one or more screens of this group.

COc1ccc2c3c(n(C)c2c1)[C@@H](CO)N(C(C)=O)CC31CN(C(=O)c2cnccn2)C1	none (no result: Rtt109 HAT inh, PDI inh)
C/C=C/c1ccc([C@H]2[C@H](CO)N[C@H]2CN(CC(C)C)C(=O)c2ccccn2)cc1	none (no result: Rtt109 HAT inh, PDI inh)
Cc1cccc(C(O)c2ncc(-c3ccccc3Cl)[nH]2)c1C (stereo not given)	none (no result: SIRT5 inh, Rtt109 HAT inh)
COc1ccc(CN(C)C[C@H]2Oc3ccc(NC(=O)C4CC4)cc3CC(=O)N([C@@H](C)CO)C[C@@H]2C)cc1	none (no result: Rtt109 HAT inh, PDI inh)
CC(C)(C)NC(=O)C(C1CC1)n1c(-c2ccccc2)nc2ccccc21 (stereo not given)	none (no result: Rtt109 HAT inh, PDI inh)
Fc1ccc(C2CC(c3ccco3)=Nc3ccccc3S2)cc1 (stereo not given)	Rtt109 HAT inh 56
COC(=O)C1=C(C)N(CC(C)C)C(=S)NC1c1cccc(F)c1 (stereo not given)	DENV2 CPE 56 (no result: Rtt109 HAT inh, PDI inh)
CCCCCCN(C(=O)CCCCCN1C(=O)NC(c2ccc(-c3ccccc3)cc2)C(C(=O)OCc2ccccc2)=C1C)C(C(=O)NCCCC)c1ccccn1 (stereo not given)	DENV2 CPE 23.2 (no result: SIRT5 inh, Rtt109 HAT inh, PDI inh)
C[C@H](CO)N1C[C@H](C)[C@@H](CN(C)CC2CCCCC2)Oc2ccc(NS(=O)(=O)c3ccc(Cl)cc3)cc2CC1=O	SIRT5 inh 18 (no result: Rtt109 HAT inh, PDI inh)
C[C@@H]1CCCCO[C@H](CN(C)Cc2ccc(C(F)(F)F)cc2)[C@@H](C)CN([C@@H](C)CO)C(=O)c2cc(NS(=O)(=O)c3cccs3)ccc2O1	SIRT5 inh 17, DENV2 CPE inconclusive (no result: Rtt109 HAT inh, PDI inh)
C=CCCN(CC#C[C@H]1Oc2ccccc2S(=O)(=O)N2CCC[C@@H]12)S(=O)(=O)c1ccc(C)cc1	none (no result: Rtt109 HAT inh, PDI inh)
CN(C)CCCNC(=O)C[C@@H]1CC[C@H]2[C@@H](COC[C@H](O)CN2S(=O)(=O)c2ccccc2)O1	DENV2 CPE 59.9 (no result: Rtt109 HAT inh, PDI inh)
O=C(N/N=C/c1ccc(OC2CSC2)cc1)c1ccc(CN2CCOCC2)cc1	SIRT5 inh 28
COCCNC(=O)COc1ncnc2ccc(Br)cc12	none (no result: ERp5 block, SIRT5 inh, DENV2 CPE)
COc1ccc(S(=O)(=O)Nc2ccc3c(c2)C(=O)N([C@H](C)CO)C[C@H](C)[C@H](CN(C)Cc2ccc(Oc4ccccc4)cc2)O3)cc1	SIRT5 inh 31 (no result: Rtt109 HAT inh, PDI inh)
COc1ccc(-c2ccc([C@H]3[C@@H](C#N)N(C(=O)C4CC4)[C@@H]3CO)cc2)cc1	DENV2 CPE 55.7 (no result: Rtt109 HAT inh, PDI inh)
COc1ccccc1C#Cc1ccc2c(c1)[C@@H]1[C@@H](CCN1C(=O)c1ccccc1)[C@@H](CO)N2	none (no result: Rtt109 HAT inh, PDI inh)
COc1ccccc1NC(=O)N[C@@H]1CC[C@H](CCNC(=O)Cc2ccccn2)O[C@H]1CO	none (no result: Rtt109 HAT inh, PDI inh)
C[C@H]1CN([C@@H](C)CO)C(=O)c2cccc(NC(=O)c3ccc(-c4nccs4)cc3)c2O[C@@H]1CN(C)Cc1ccc(C(=O)O)cc1	none (no result: Rtt109 HAT inh, PDI inh)
CNC[C@@H]1OCCCC[C@H](C)Oc2ccc(NC(=O)c3ccccc3)cc2C(=O)N([C@@H](C)CO)C[C@H]1C	none (no result: Rtt109 HAT inh, PDI inh)
Cc1ccc(S(=O)(=O)N(C)C[C@@H]2OCCCC[C@@H](C)Oc3ccc(NC(=O)C4CCCCC4)cc3C(=O)N([C@H](C)CO)C[C@@H]2C)cc1	none (no result: ERp5 block, SIRT5 inh, Rtt109 HAT inh, PDI inh)
O=C(c1ccc(F)cc1)N1CC(=O)N2[C@@H](CO)[C@@H](c3ccc(C#CC4CCCC4)cc3)[C@@H]2C1	DENV2 CPE 44 (no result: Rtt109 HAT inh, PDI inh)
Cc1cccc(C)c1OCC(=O)OC/C(O)=C(\C#N)c1nc2ccccc2[nH]1	DENV2 CPE 33 (no result: SIRT5 inh)
CCCOc1ccc(NC(=O)Cc2ccc(S(=O)(=O)N3CCOCC3)s2)cc1OCCC	none
CCCCC(=O)Nc1cc([N+](=O)[O-])ccc1Cl	DENV2 CPE 23
O=C(c1ccc(F)cc1)N1CC(=O)N2[C@H](CO)[C@H](c3ccc(-c4ccccc4)cc3)[C@H]2C1	DENV2 CPE 24 (no result: Rtt109 HAT inh, PDI inh)
COc1ccc(OC)c(C2C(C(=O)Nc3ccccc3OC)=C(C)Nc3nc(CCCO)nn32)c1 (stereo not given)	none (no result: PDI inh)
COc1ccccc1C(CNC(=O)COc1cc(C)ccc1Cl)N1CCCC1 (stereo not given)	none
O=C(CC1CC1)Nc1ccc2c(c1)[C@H]1C[C@H](CC(=O)N3CCOCC3)O[C@H](CO)[C@H]1O2	none (no result: ERp5 block, SIRT5 inh, Rtt109 HAT inh, PDI inh)
CCC(=O)Nc1ccc2c(c1)C(=O)N(C)C[C@H](OC)[C@H](C)CN(Cc1ccccc1OC)[C@H](C)CO2	none (no result: Rtt109 HAT inh, PDI inh)
Cc1ccc(S(=O)(=O)Nc2ccc3c(c2)C(=O)N([C@@H](C)CO)C[C@@H](C)[C@H](CN(C)Cc2ccc(C(F)(F)F)cc2)OCCCC[C@H](C)O3)cc1	none (no result: Rtt109 HAT inh, PDI inh)
COc1ccc(S(=O)(=O)Nc2ccc3c(c2)C(=O)N([C@@H](C)CO)C[C@@H](C)[C@@H](CN(C)Cc2ccc(Oc4ccccc4)cc2)O3)cc1	SIRT5 inh 35 (no result: Rtt109 HAT inh, PDI inh)
C[C@H](CO)N1C[C@H](C)[C@H](CN(C)C(=O)c2ccccn2)Oc2ncc(C3=CCCCC3)cc2C1=O	DENV2 CPE 62 (no result: Rtt109 HAT inh, PDI inh)
N=C1/C(=C/c2ccc(Br)o2)C(=O)N=C2SC(CC(=O)N3CCCC3)=NN12	SIRT5 inh 26
C[C@H](CO)N1C[C@H](C)[C@H](CN(C)C(=O)C2CC2)Oc2cc(C3=CCCCC3)ccc2S1(=O)=O	none (no result: Rtt109 HAT inh, PDI inh)
CCCCOc1ccc(/C=C/C(=O)OCC(=O)N2CC(=O)Nc3ccccc32)cc1OCC	SIRT5 inh 17
CC(/C=C1\SC(=S)N(CC(=O)O)C1=O)=C\c1ccccc1	none
O=C([C@@H]1[C@@H](CO)[C@@H]2Cn3c(ccc(-c4ccccc4F)c3=O)[C@H]1N2C(=O)C1CCC1)N1CCOCC1	none (no result: Rtt109 HAT inh, PDI inh)
C[C@@H]1CCCCO[C@H](CN(C)Cc2ccc(C(=O)O)cc2)[C@H](C)CN([C@H](C)CO)C(=O)c2cc(NC(=O)c3ccncc3)ccc2O1	DENV2 CPE 42 (no result: Rtt109 HAT inh, PDI inh)
COc1ccc(S(=O)(=O)N(C)C[C@H]2OCCCC[C@@H](C)Oc3ccc(NS(=O)(=O)c4cccs4)cc3C(=O)N([C@@H](C)CO)C[C@H]2C)cc1	DENV2 CPE 23 (no result: Rtt109 HAT inh, PDI inh)
CC(C)(C)c1ccc(OC(=O)N2CCOCC2)cc1	SIRT5 inh 16
CCOc1ccc(C2C(C(=O)Nc3ccc(F)cc3)=C(C)Nc3nc(CCCO)nn32)cc1 (stereo not given)	none (no result: PDI inh)
COCCN1Cc2cccc(C(=O)Nc3cc(C)cc(C)c3)c2C1=O	none (no result: ERp5 block, SIRT5 inh, DENV2 CPE)
